Measurements taken from PubChem BioAssay (NCI).
Compounds without any hit were thinned out: in the full panel of roughly 83,000, 20% have a hit.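 Method: cells in 96-well plates; compound added at one concentration; 48 h incubation; percent growth measured; values under 10 scored active.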 Unmarked numbers belong to inactive results. Active and inactive are the calls of the source.

Experiments:
Assay in all cases: NCI-60 one-dose screen, 48 h (100 = growth as untreated, 0 = no growth, -100 = all killed)
Conditions in all cases: 10 µM unless noted
T-47D breast = test system: T-47D breast
BT-549 breast = test system: BT-549 breast
MDA-MB-435 melanoma = test system: MDA-MB-435 melanoma
SW-620 colon = test system: SW-620 colon
MCF7 breast = test system: MCF7 breast
HCT-116 colon = test system: HCT-116 colon
HCC-2998 colon = test system: HCC-2998 colon
KM12 colon = test system: KM12 colon

Row | Structure (SMILES) | growth (T-47D breast) | growth (BT-549 breast) | growth (MDA-MB-435 melanoma) | growth (SW-620 colon) | growth (MCF7 breast) | growth (HCT-116 colon) | growth (HCC-2998 colon) | growth (KM12 colon)
1 | N#CC1=C(N)OC2=C(C(=O)CCC2)C1c1ccco1 (stereo not drawn) | 92.6% | 110% | 98.9% | 110% | 95.5% | 103% | 104% | 110%
2 | CC(C)CCC[C@@H](C)[C@H]1CC[C@H]2[C@@H]3CC[C@H]4C/C(=N/O)CC[C@]4(C)[C@H]3CC[C@]12C | 103% | 108% | 103% | 97.9% | 103% | 109% | 86.3% | 108%
3 | CC/C(=C(\c1ccc(O)cc1)c1ccc(OCCN(C)CCN(C)C(=O)CCC(=O)c2c(C)[nH]c(/C=C3\N=C(c4ccc[nH]4)C=C3OC)c2C)cc1)c1ccccc1 | 69.3% | 103% | 63.8% | 66.2% | 34.3% | 65.2% | 92.2% | 42.4%
4 | COc1cc(/C=C2\C=C(c3ccc(F)cc3)N(Cc3ccccc3)C2=O)cc(OC)c1OC | 49.1% | 77.3% | 75.2% | 77.4% | 50.8% | 42.2% | 103% | 63.1%
5 | Nc1nc(-c2ccccc2)cs1 | 96.7% | 116% | 107% | 108% | 94.4% | 94.8% | 104% | 106%
6 | COc1ccc(C2NC3=C(CCCC3)C(C#N)(C#N)C2(C#N)C#N)cc1 (stereo not drawn) | 49.2% | 92.9% | 103% | 48.2% | 49.9% | 78.7% | 102% | 103%
7 | COc1ccc(Cl)cc1NC(N)=S | 96.3% | 107% | 104% | 104% | 96.2% | 102% | 102% | 105%
8 | COc1ccc(NC(=O)CSc2nc3ccccc3c(=O)n2Cc2cc(OC)c(OC)c(OC)c2)cc1 | 84% | 89.1% | 101% | 104% | 93.8% | 89.5% | 109% | 97.7%
9 | CCOC(=O)C1=C(CSC(=S)N(C2CCCCC2)C2CCCCC2)N(C)C(=O)NC1c1ccccc1 (stereo not drawn) | 50.2% | 66.3% | 58.1% | 37.2% | 46.4% | 26.2% | 71.9% | 55.7%
10 | c1ccc2c(c1)Oc1ccccc1C2C1c2ccccc2Oc2ccccc21 | 81.4% | 106% | 99.4% | 97.7% | 95.4% | 84.2% | 99.9% | 95.2%
11 | CN(C)C/C=C/C(=O)Nc1cc2c(Nc3cccc(Cl)c3F)ncnc2cc1OCCOC(F)F | -4.28% (active) | 41% | 15.4% | 31% | 35.1% | 25.7% | 68.3% | 80.7%
12 | CC(C)(C)c1cc(-c2nc3ccc(N4CCN(CCO)CC4)cc3[nH]2)cc(C(C)(C)C)c1O | 60.6% | 92% | 6.38% (active) | 9.88% (active) | 35.6% | 25.3% | 12.9% | 18.2%
13 | CCCCC[C@@H]1Cc2cc(O)c(C(=O)O)c3c2[C@H](C[C@@]2(CCCO2)O3)O1 | 108% | 115% | 97.2% | 111% | 102% | 100% | 95.9% | 118%
14 | COc1cccc(/C=C/c2c(C(=O)O)cccc2[N+](=O)[O-])c1OC | 91.2% | 107% | 101% | 99.7% | 95.8% | 97.9% | 104% | 96.8%
15 | O=c1oc2cc(OS(=O)(=O)c3ccc(F)cc3)ccc2c2c1CCCCC2 | 30.3% | 73.6% | 78.5% | 46.3% | 59.9% | 54.4% | 69.8% | 55.1%
16 | CC/C=C\C/C=C\C[C@H](O)C/C=C1/C(=O)C=C[C@H]1C/C=C\CCC(=O)OC | 16.7% [8.25 µM] | 14.6% [8.25 µM] | -14.1% [8.25 µM] (active) | 6.55% [8.25 µM] (active) | 28.1% [8.25 µM] | -41.6% [8.25 µM] (active) | 61.2% [8.25 µM] | 3.51% [8.25 µM] (active)

Row | Structure (SMILES) | growth (T-47D breast) | growth (BT-549 breast) | growth (MDA-MB-435 melanoma) | growth (SW-620 colon) | growth (MCF7 breast) | growth (HCT-116 colon) | growth (HCC-2998 colon) | growth (KM12 colon)
17 | O=S(=O)(NCCCNc1nccc(-c2c(-c3ccc(O)cc3)nc3sccn23)n1)c1ccc(F)cc1 | -5.79% (active) | 14% | -17.9% (active) | 9.69% (active) | 6.45% (active) | -40% (active) | -10.7% (active) | 11.9%
18 | Cc1ccc(S(=O)(=O)OCC(=O)Nc2ccc(C(=O)O)c(O)c2)cc1 | 106% | 89.2% | 114% | 105% | 105% | 96.2% | 87.6% | 110%
19 | CCN(CC)c1cc(/C=C/c2ccc(OC)c(OC)c2)nc2cc(F)c(F)cc12 | 40.2% | 24.5% | 100% | 104% | 65.3% | 24.3% | 116% | 103%
20 | COC1=CC(c2ccc[nH]2)=N/C1=C\c1[nH]c(C)c(CCCn2cc(CCCCCCCCC[C@@H]3Cc4cc(O)ccc4C4CC[C@]5(C)[C@@H](O)CC[C@H]5C43)nn2)c1C (stereo partly drawn) | 38.4% | 67.6% | 72.4% | 44.8% | 16.4% | 37.3% | 36.4% | 16.2%
21 | O=S(=O)(O)CCl | 97.2% | 100% | 108% | 103% | 103% | 103% | 98.9% | 105%
22 | O=C(O)Cc1ccc2c(c1)Cc1cccnc1O2 | 89.3% | 101% | 103% | 106% | 94.6% | 100% | 99% | 98.7%
23 | COC(=O)CC/C(C)=N\Nc1ccc([N+](=O)[O-])cc1 | 42% | 89.1% | 31.7% | 54.4% | 77.1% | 54.1% | 66.1% | 24.3%
24 | O=C1N=C(c2c(-c3[nH]c(=O)c4ccc(Br)cc4c3O)c(O)c3ccccc3c2O)C(=O)c2cc(Br)ccc21 | -34.2% (active) | -25.4% (active) | -63.4% (active) | -70.7% (active) | -35.2% (active) | -21.7% (active) | -44.3% (active) | -53.2% (active)
25 | COc1cc(C(=O)CCCl)ccc1O | 94.7% | 112% | 103% | 103% | 80.2% | 100% | 103% | 97.1%
26 | COc1ccc(NC(=O)c2cc3ccccc3nc2Nc2cc(OC)c(OC)c(OC)c2)cc1 | 27.1% | 52.8% | 63.9% | 75.1% | 39.4% | 48.2% | 89% | 37.9%
27 | C=C1C(=O)O[C@H]2[C@H]1CC/C(COC(=O)NCCc1ccc(OC)cc1)=C\CC[C@@]1(C)O[C@@H]21 | -5.43% (active) | 8.9% (active) | 21.5% | -65.6% (active) | 2.77% (active) | -58.4% (active) | 71.1% | 56.9%
28 | COc1cc(OC)c(C(=O)/C=C/c2ccc(C(F)(F)F)cc2)c(OC)c1 | 26.6% | -3.68% (active) | 23.8% | 9.97% (active) | 19.7% | 20.4% | 85% | 36.6%
29 | COc1cccc(-c2nc3sccn3c2-c2ccnc(NCCNS(=O)(=O)c3ccccc3)n2)c1 | 9.54% (active) | 58.2% | 29.8% | 106% | 53.3% | 49.7% | 119% | 53.4%
30 | C=CCN=C1NC(=O)/C(=C/c2cc(C(C)(C)C)c(O)c(C(C)(C)C)c2)S1 | 47.1% | 55.6% | -2.99% (active) | 63.5% | 43.8% | 46.4% | 89.8% | 61.4%
31 | O=C(Nc1ccc(F)c(Cl)c1)c1n[nH]c(=O)c2ccccc12 | 81.1% | 132% | 93.2% | 107% | 60.6% | 101% | 103% | 92.4%
